Screens deposited in PubChem by National Center for Advancing Translational Sciences (NCATS).
Compounds with a hit are over-represented: about 6% of the library has one in this group of screens.
Tau fluor cs = Counterscreen qHTS for Inhibitors of Tau Fibril Formation, Fluorescence Polarization; tau K18 P301L Alexa594 fluorescence, heparin fibrillization; Potency, µM (titrated, usually from 57.7 µM), without a hit: at the highest dose activity change, negative = decrease; 0.93% of 280,000 active; AID 1463, 2008; further: nearly all actives have a fitted effect of over 55% in size
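Human tau K18 P301L (15 uM unlabeled, 0.24 uM Alexa 594-labeled) in 100 mM sodium acetate pH 7 with 20 uM heparin, 6 hr at 37 C. ThT 30 uM added, 1 hr ambient; Alexa 594 FP and total fluorescence read at 555/632 nm.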
Tau fibril ThT = qHTS for Inhibitors of Tau Fibril Formation, Thioflavin T Binding. recombinant tau K18 P301L (four-repeat tau fragment), heparin-induced fibrillization, ThT fluorescence. Potency, µM (top dose mostly 57.4 µM), for the others: top-dose activity, negative = inhibition, hits mostly inhibitors. 2.1% of 270,000 active; further: nearly all actives have a fitted effect of over 55% in size
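Recombinant human tau K18 fragment […] carrying P301L, 15 uM unlabeled plus 0.24 uM Alexa 594-labeled, was fibrillized with 20 uM heparin in 100 mM sodium acetate pH 7 for 6 hr at 37 C; 30 uM ThT fluorescence read after 1 hr.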
VDR inh = Inhibitors of the vitamin D receptor (VDR): qHTS. 0.93% of 400,000 active. VDR-SRC2-3 peptide fluorescence polarization, 2 h. Potency, µM, without a hit: max response, negative = inhibition, actives largely listed as inhibitors. AID 504847, 2011. Vitamin D3 receptor (Homo sapiens), P11473
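The screen uses fluorescence polarization to detect compounds that interfere with recruitment of the SRC2-3 coactivator peptide to VDR; plates are read after 2 h at room temperature.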
PLK1 PBD block = qHTS for Inhibitors of PLK1-PDB (polo-like kinase 1 - polo-box domain): Primary Screen. Serine/threonine-protein kinase PLK1 (Homo sapiens), P53350. Plk1 PBD binding of FITC phosphopeptide, fluorescence polarization. Potency, µM, for inactives: max response, negative = inhibition, usual class: inhibitors. 2.8% of 360,000 active. AID 720504, 2013; further: series mostly up to about 57 µM; nearly all actives have a fitted effect of over 65% in size
Target sequence (P53350 whole entry, looked up, the tested form may be a part): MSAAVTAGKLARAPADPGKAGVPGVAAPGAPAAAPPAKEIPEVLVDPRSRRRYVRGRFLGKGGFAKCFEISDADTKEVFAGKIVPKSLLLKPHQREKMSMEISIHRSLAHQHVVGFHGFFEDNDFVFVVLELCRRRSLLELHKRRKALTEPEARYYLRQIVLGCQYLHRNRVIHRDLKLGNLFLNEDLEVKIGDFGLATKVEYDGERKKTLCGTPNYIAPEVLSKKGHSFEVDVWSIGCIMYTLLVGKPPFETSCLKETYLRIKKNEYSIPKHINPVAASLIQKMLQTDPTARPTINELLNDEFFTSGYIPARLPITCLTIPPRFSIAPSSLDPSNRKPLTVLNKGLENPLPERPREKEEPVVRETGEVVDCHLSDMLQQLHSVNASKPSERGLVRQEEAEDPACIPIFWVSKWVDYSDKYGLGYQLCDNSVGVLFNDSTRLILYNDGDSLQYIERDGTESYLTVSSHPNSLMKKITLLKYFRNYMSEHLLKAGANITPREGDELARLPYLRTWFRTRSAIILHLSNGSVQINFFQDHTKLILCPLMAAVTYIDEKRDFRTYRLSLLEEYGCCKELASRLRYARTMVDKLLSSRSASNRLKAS
Sfp PPTase inh = qHTS Assay for Inhibitors of Bacillus subtilis Sfp phosphopantetheinyl transferase (PPTase); 4'-phosphopantetheinyl transferase ffp (Bacillus subtilis), Q9F4F7; Biochemical Sfp PPTase activity, qHTS; Potency, µM, for the others: largest response in the series, negative = inhibition, actives largely listed as inhibitors; 3.5% of 310,000 active;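 further: the enzyme is Sfp with the accession as filed and its product quenches rhodamine fluorescence; 0% = enzyme reaction without inhibitor and -100% = no enzyme wells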
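Compounds were incubated with enzyme (final 15 nM) for 15 min at room temperature before substrate addition started the reaction. Fluorescence at 525 nm excitation, 598 nm emission was recorded immediately and after 30 minutes.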
Tau FP inhib = qHTS for Inhibitors of Tau Fibril Formation, Fluorescence Polarization. Microtubule-associated protein tau (Homo sapiens), P10636. K18 P301L tau heparin fibrillization, Alexa594 FP, 6 h. Potency, µM (highest dose often 57.7 µM), without a hit: at the top dose activity, negative = inhibition, hits mostly inhibitors. 0.39% of 280,000 active; further: nearly all actives have a fitted effect of over 55% in size
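K18 P301L tau (15 uM unlabeled/0.24 uM Alexa 594-labeled, final) + compound + heparin 20 uM final; 100 mM NaOAc pH 7; 6 hr 37 C; ThT 30 uM final added, 1 hr RT; FP ex 555/em 632 nm.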
* marks the source's active call; other numbers are inactive results; ? = inconclusive; . = no result shown; [ ] = another dose, or the depositor's remark. The call rests on the fitted dose curve; in most records, active means well fitted curve in the direction sought with a large enough effect; inconclusive means small, poorly fitted or top-dose-only effect, or another doubt; inactive means no such curve, though single readings can be large; an effect the other way counts as inactive or inconclusive. Unless noted, on the % scale 0 is the no-effect control and ±100 the full control effect; potency means the concentration at half of the fitted maximal effect.

SMILES	Tau fluor cs	Tau fibril ThT	VDR inh	PLK1 PBD block	Sfp PPTase inh	Tau FP inhib
CN(C(=O)c1nn(C)c2c1COc1ccccc1-2)c1cccc(C(F)(F)F)c1	-14%	-2%	-2%	.	.	-6%
O=C(CCC(=O)Nc1ccc(F)cc1)N/N=C/c1ccncc1	-5%	-5%	-20%	-6%	45µM*	-5%
O=C1Nc2ccccc2N=C(c2ccccc2)C1Br (centres undefined)	-20%	?	-21%	8%	45µM*	?
COc1ccccc1NCC(O)Cn1c2ccccc2c2ccccc21 (centres undefined)	10µM*[quencher]	?	10%	-1%	19%	?
COc1cc2c(cc1OC)CN(C(=O)CSc1ccccc1C)CC2	.	.	-30%	27µM*	.	.
COc1cc(Cl)c(C)cc1NC(=O)CC(c1ccc(F)cc1)N1Cc2ccccc2C1=O (centres undefined)	-12%	6%	20%	.	.	2%
O=C(Nc1cc(Cl)cc(Cl)c1)C(NCCO)c1ccccc1 (centres undefined)	2%	-4%	3%	-3%	35µM*	4%
COc1ccc(/C=C/C(=O)c2c(O)cc(C)oc2=O)c(OC)c1	-6%	-17%	0%	9%	22%	3%
COc1ccc(CCNC(=O)CCn2cccc2)cc1OC	-7%	-11%	11%	-1%	17%	-2%
CCOCCCNC(=O)c1c[nH]c2ccc(OCC)cc2c1=O	-19%	.	?	30µM*	15%	-5%
CC(=O)Oc1oc(-c2ccccc2)nc1C=Nc1ccc(N(C)C)cc1	?	14µM*	6%	-13%	6%	-13%
CCOc1cc(/C=N/Nc2nn3cnnc3c3ccccc23)ccc1O	?	?	18%	-20%	?	19%
CN(C(=O)c1ccccc1C(=O)OCC(=O)c1ccc(Br)cc1)c1ccccc1	.	.	-10%	-12%	.	.
COCCNC(=O)c1cc2n(n1)CCCN(Cc1ccc(C)cc1)C2=O	-4%	-6%	2%	.	.	4%
COc1ccc(Cl)cc1C(=O)Nc1ccc2nc(Nc3cccc(Cl)c3)cc(C)c2c1	16µM*[quencher]	?	18%	.	.	15%
C=CCN(CC=C)c1cnn(-c2nc3ccccc3[nH]2)c(=O)c1Cl	9%	9%	-5%	-4%	-10%	5%
Cc1ccc(NC(=O)c2ccc(-c3nn(C)c(=O)c4ccccc34)cc2)cc1	-29%	-7%	3%	4%	79µM*	-8%
CC(=O)OC[C@H]1O[C@@H](n2ccc(=O)[nH]c2=S)C(OC(C)=O)C1OC(C)=O (some centres undefined)	-4%	9%	-6%	-2%	-25%	-13%
COc1ccc(-c2oc(NC(=O)CSc3ncn[nH]3)c(C#N)c2-c2ccc(OC)cc2)cc1	14µM*[quencher]	?	-8%	-7%	9%	0%
COc1ccccc1/C=C/C=N/NC(=O)c1ccccn1	-4%	?	20%	-8%	-15%	2%
CC1(C)CC(=O)c2cnc(NC(=O)CSc3nc4ccccc4o3)nc2C1	-2%	-6%	13%	-8%	71µM*	6%
Cc1ccc(-c2csc(NC(=O)CCCc3cccs3)n2)cc1	-8%	-10%	-14%	17µM*	18%	-1%
O=C(O[C@@H]1OC2COC(=O)c3cc(O)c(O)c(O)c3-c3c(cc(O)c(O)c3O)C(=O)O[C@@H]([C@H]1O)[C@@H]2O)c1cc(O)c(O)c(O)c1	13µM*[quencher]	7.9µM*	-17%	9.5µM*	4.5µM*	?
CCCCc1c(-c2ccccc2OC)ncn1Cc1cccc(-c2ccccc2)c1	.	.	.	-17%	.	.
Cc1cccc(NC(=O)C2SC(=Nc3c(C)cccc3C)C(C(=O)N3CCOCC3)=C2N)c1 (centres undefined)	?	7.1µM*	?	-3%	-13%	?
SMILES	Tau fluor cs	Tau fibril ThT	VDR inh	PLK1 PBD block	Sfp PPTase inh	Tau FP inhib
COc1cccc(CN2CCN(C(=O)c3ccc(-c4ccccc4)cc3)CC2)c1OC	5%	-16%	2%	30µM*	-2%	11%
Cc1csc(NC(=O)Nc2cccc(Cl)c2)n1	?	4%	14%	-7%	7%	-10%
Cc1cc(=O)[nH]c(CN2CCC(c3ccccc3)CC2)n1	1%	0%	-12%	-12%	-18%	1%
CCc1nnc(NS(=O)(=O)c2ccc(N/C=C\C(=O)c3ccc4ccccc4c3)cc2)s1	-6%	-9%	-23%	24µM*	-9%	2%
O=C(NC(C(=O)c1ccccc1)n1c(=O)cc[nH]c1=S)c1ccccc1 (centres undefined)	-3%	?	17%	27µM*	?	2%
Cc1cc([N+](=O)[O-])cc2c1NC(c1ccccn1)C1CC=CC21 (centres undefined)	-12%	-10%	-19%	?	16%	-5%
Cc1ccc(CNC(=O)C2c3ccccc3C(=O)N3CCc4ccccc4C23)o1 (centres undefined)	-14%	?	?	-16%	14µM*	?
O=C(CN1C(=O)c2cccnc2Oc2ccc(Cl)cc21)NCCCN1CCCCC1	7%	2%	1%	.	.	-1%
CC1CCCN(S(=O)(=O)c2ccc(NC(=O)c3nc(SC(C)C)ncc3Cl)cc2)C1 (centres undefined)	?	?	0%	.	.	-10%
O=C(CN1C(=O)/C(=C/c2cccc(Br)c2)SC1=S)Nc1cccnc1	8.9µM*[quencher]	?	-10%	-23%	-5%	?
Cc1cccc2cc(C#N)c(NCCNC(=O)COc3ccccc3)nc12	10%	20%	-12%	-11%	50µM*	-1%
CC(=O)Nc1ccc(/C(C)=N/Nc2nc(N3CCOCC3)nc(N3CCOCC3)n2)cc1	-12%	?	?	30µM*	1%	0%
COc1ccc(-c2nnc(SCCOc3ccccc3C)o2)cc1OC	-15%	14%	10%	.	.	-9%
O=Cc1ccc(B(O)O)cc1	-4%	6%	-16%	.	6%	-10%
O=c1oc2ccccc2c(O)c1/C=C1\C=Nc2ccccc21	-27%	?	-9%	0.6µM*	-5%	6%
COc1ccc(CN(C)C(=O)c2cc(S(=O)(=O)Nc3ccccc3F)ccc2C)c(OC)c1	.	.	-1%	-2%	-4%	.
CC(C)c1cccc(-c2ccc3c(c2)S(=O)(=O)c2cccc(C(=O)NCc4ccco4)c2C3=O)c1	.	.	-18%	42µM*	.	.
